About 79,000 compounds went through this panel and 15% of them were active in at least one assay; those are over-represented in the sample as a whole. A number with no mark means an inactive call. Activity calls are given as the source filed them. No stated cut-off is given here; in the data, active means growth inhibition above about 70%; inactive means the rest.
Columns and labels:
[1] = NCI Yeast Anticancer Drug Screen. Data for the rad50 strain (AID 155);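 further: 0% = growth of vehicle-only cultures of the same strain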; conditions: S. cerevisiae rad50 strain growth inhibition, hits give high values
Summary of the method: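 Vehicle-treated cultures provide the reference for the growth inhibition reported for compound-exposed, repair-deficient yeast.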

[2] = NCI Yeast Anticancer Drug Screen. Data for the mec2-1 strain (AID 157); conditions: S. cerevisiae mec2-1 strain, hits give high values
Summary of the method: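 Mutant yeast (mec2-1) grown with compound; growth inhibition relative to vehicle control reported.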

[3] = NCI Yeast Anticancer Drug Screen. Data for the sgs1 mgt1 strain (AID 161);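 further: 0% = growth of cultures given vehicle only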; conditions: S. cerevisiae sgs1 mgt1 strain, hits give high values
Summary of the method: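 Growth of a repair-deficient yeast mutant was monitored after compound treatment and expressed as inhibition relative to vehicle-treated cultures.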

[4] = NCI Yeast Anticancer Drug Screen. Data for the cln2 rad14 strain (AID 165);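 further: 0% = growth equal to vehicle treated cultures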; conditions: S. cerevisiae cln2 rad14 strain, hits give high values
Summary of the method: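 Readout is yeast growth inhibition versus vehicle-treated controls, using a strain with cln2 and rad14 alterations exposed to compound.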

[5] = NCI Yeast Anticancer Drug Screen. Data for the bub3 strain (AID 167); conditions: S. cerevisiae bub3 mutant strain, hits give high values
Summary of the method: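 Mutant yeast screening strain plus compound; vehicle-treated cultures serve as the 0% inhibition reference.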

[6] = NCI Yeast Anticancer Drug Screen. Data for the mlh1 rad18 strain (AID 175); conditions: S. cerevisiae mlh1 rad18 strain growth inhibition, hits give high values
Summary of the method: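 Genetically defined yeast (DNA repair-deficient) exposed to compounds; growth inhibition determined relative to vehicle.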

[7] = at 5.0 µM (retest, dose inferred, filed as 0.5)
[8] = at 50.0 µM (retest, dose inferred, filed as 5.0)

Row | SMILES | growth inhibition [1, 7] | growth inhibition [1, 8] | growth inhibition ([1]; at 50.0 µM) | growth inhibition [2, 7] | growth inhibition [2, 8] | growth inhibition ([2]; at 50.0 µM) | growth inhibition [3, 7] | growth inhibition [3, 8] | growth inhibition ([3]; at 50.0 µM) | growth inhibition [4, 7] | growth inhibition [4, 8] | growth inhibition ([4]; at 50.0 µM) | growth inhibition [5, 7] | growth inhibition [5, 8] | growth inhibition ([5]; at 50.0 µM) | growth inhibition [6, 7] | growth inhibition [6, 8] | growth inhibition ([6]; at 50.0 µM)
1 | Cc1ccc(SCc2ccc(Cl)cc2Cl)nn1 | -1% | 64% | 96.8% (active) | -16% | 85% (active) | 94% (active) | -4% | 85% (active) | 82.8% (active) | 0% | 20% | 25.9% | 12% | 61% | 93.8% (active) | -3% | 78% (active) | 94% (active)
2 | Nc1ccccc1SC(C[N+](=O)[O-])c1ccc2c(c1)OCO2 (stereo not given) | 82% (active) | 99% (active) | 98.8% (active) | 72% (active) | 100% (active) | 99% (active) | 69% | 99% (active) | 99% (active) | 45% | 99% (active) | 97% (active) | 80% (active) | 100% (active) | 98.5% (active) | 65% | 99% (active) | 99% (active)
3 | COc1ccc(OC)c(C[P+](c2ccccc2)(c2ccccc2)c2ccccc2)c1 | 97% (active) | 96% (active) | 98.7% (active) | 97% (active) | 99% (active) | 98.9% (active) | 97% (active) | 99% (active) | 98.5% (active) | 92% (active) | 99% (active) | 98.8% (active) |  |  |  | 98% (active) | 99% (active) | 99% (active)
4 | Cc1cc(NCCCCCCCNc2cc(C)nc3cc(N)ccc23)c2ccc(N)cc2n1 | 4% | 85% (active) | 79.6% (active) | -11% | 76% (active) | 85.5% (active) | 12% | 78% (active) | 86% (active) | 12% | 45% | 82% (active) | -12% | 82% (active) | 87% (active) | -3% | 83% (active) | 91.5% (active)
5 | CCOc1cc2c(cc1O)CC[C@@H]1[C@@H]2CC[C@]2(C)[C@@H](O)CC[C@@H]12 | 33% | 39% | 41% | 13% | 33% | -10.4% | 13% | 34% | 46.8% | 12% | 30% | 33.4% |  |  |  | 27% | 42% | 40.8%
6 | CC/C(=C(\CC)c1ccc(O)c(CN(CC)CC)c1)c1ccc(OC)cc1 | -1% | 68% | 99.4% (active) | 15% | 62% | 99.7% (active) | -31% | 92% (active) | 99.6% (active) | -1% | 80% (active) | 99.5% (active) | 0% | 65% | 99.4% (active) | 5% | 99% (active) | 99.5% (active)
7 | CC(C)Cn1cnc2c(SCc3ccc(Cl)cc3Cl)nc(N)nc21 | 0% | 46% | 36.7% | -1% | 38% | 29.9% | 20% | 45% | 90.8% (active) | -15% | 44% | 41.2% | 4% | 32% | 38.7% | -3% | 66% | 66.8%
8 | N#CC(/C=C/c1ccccc1)(NO)Nc1cccc(Cl)c1 (stereo not given) | 6% | 98% (active) | 99.2% (active) | 32% | 99% (active) | 99.6% (active) | 39% | 99% (active) | 99.1% (active) | 10% | 99% (active) | 98.8% (active) | 29% | 99% (active) | 99.5% (active) | 23% | 99% (active) | 99.5% (active)
9 | CC(C)N1C(=O)C=CC1=O | 6% | 67% | 93.7% (active) | 7% | 60% | 98.8% (active) | 7% | 53% | 52.1% | 2% | 57% | 57% |  |  |  | 3% | 60% | 54%
10 | Cn1c(=S)c2[nH]c(SCc3ccncc3)nc2n(C)c1=O | -2% | 7% | 47.2% | 0% | -1% | 59% | -2% | 53% | 64% | -3% | -12% | 17.8% | -9% | 2% | 56.4% | -19% | -6% | 78.1% (active)
11 | COc1ccccc1C(=O)Nc1ccc(Cl)c(C(=O)OC(C)C)c1 | 16% | 33% | -1.8% | 7% | 20% | 22.2% | 14% | -32% | 70.8% (active) | 14% | 38% | 58.6% | 13% | 47% | 73.2% (active) | 15% | 65% | 28.7%
12 | O=C1C=CC(Nc2cccc([N+](=O)[O-])c2)C1Nc1cccc([N+](=O)[O-])c1 (stereo not given) | -21% | -16% | 92.3% (active) | 16% | -9% | 89.2% (active) | -11% | -11% | 91.5% (active) | -8% | -24% | 90.7% (active) | 19% | -4% | 90.7% (active) | -29% | -19% | 91.7% (active)
13 | OCCN=C1c2ccccc2C2C(c3ccccc31)C1c3ccccc3C(=NCCO)c3ccccc3C21 (stereo not given) | -9% | 13% | 46.8% | -4% | -8% | 29.8% | 6% | 6% | 37.4% | 4% | 18% | 31.1% | -6% | 6% | 40.5% | 3% | 47% | 82% (active)
14 | C=CC1(C)CCC2C(=CCC3C(C)(COC4OC(CO)C(O)C(O)C4O)C(O)CCC23C)C1 (stereo not given) | -4% | 99% (active) | 93.2% (active) | -1% | 99% (active) | 93.9% (active) | -3% | 43% | 93.8% (active) | -1% | 70% (active) | 91.5% (active) | 18% | 92% (active) | 93.6% (active) | -3% | 99% (active) | 92.8% (active)
15 | NC(N)=NC(N)=Nc1ccc(-c2ccccc2)cc1 | -17% | 96% (active) | -11.6% | 1% | 96% (active) | 14.6% | 2% | 97% (active) | 2.45% | -8% | 93% (active) | 7.8% | -1% | 97% (active) | 76.5% (active) | 4% | 96% (active) | 32.4%
16 | CC(=O)OC(C)(C)N=Nc1ccc(Br)cc1 | 86% (active) | 99% (active) | 97.9% (active) | 31% | 99% (active) | 98.1% (active) | 60% | 97% (active) | 98.2% (active) | 51% | 94% (active) | 97.3% (active) | 78% (active) | 99% (active) | 97.2% (active) | 63% | 99% (active) | 98.2% (active)
17 | Cc1[nH]c2ccccc2c1C1=CC2(C)Nc3ccccc3C2C(C)(C)C1 (stereo not given) | -4% | 26% | 90.2% (active) | 2% | -1% | 93.8% (active) | -4% | 23% | 92.3% (active) | 2% | -4% | 93.5% (active) | 10% | 79% (active) | 94.8% (active) | -1% | 28% | 94.7% (active)
18 | CN(Cc1cnc2nc(N)nc(N)c2n1)c1ccc(C(=O)NC(CCC(=O)O)C(=O)O)c(Cl)c1Cl (stereo not given) | -4% | 79% (active) | 94.2% (active) | 41% | 98% (active) | 98.2% (active) | -5% | 55% | 85.5% (active) | -8% | -13% | -11.2% |  |  |  | 13% | 82% (active) | 88.2% (active)
19 | O=[N+]([O-])c1ccc(C=NC2CCCCC2)c([N+](=O)[O-])c1 | 0% | 46% | 41% | -1% | 54% | 46% | 2% | 69% | 59.5% | -5% | 25% | -0.85% | 20% | 83% (active) | 55.5% | -5% | 85% (active) | 73.3% (active)
20 | O=C(CCl)N(Cc1ccccc1)Cc1ccccc1 | -2% | 92% (active) | 84% (active) | -1% | 95% (active) | 92.1% (active) | -8% | 94% (active) | 89.5% (active) | 2% | 84% (active) | 42.5% |  |  |  | -1% | 92% (active) | 78.6% (active)

Reference: PubChem BioAssay (NCI)
